# Bioassay records deposited in PubChem by several laboratories.
# Shown are actives, neighbours in structure and some others; about 1.5% of the full set was active somewhere.
# PABP FP inh – PABP-poly(A) binding inhibition; actives 1% (n = 290,000); P11940; PABP-poly(A) RNA binding, fluorescence polarization; calls only at 35 µM;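 further: calls also rest on retests at 20 µM and on dose response follow-up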
# Target sequence (P11940 whole entry, looked up): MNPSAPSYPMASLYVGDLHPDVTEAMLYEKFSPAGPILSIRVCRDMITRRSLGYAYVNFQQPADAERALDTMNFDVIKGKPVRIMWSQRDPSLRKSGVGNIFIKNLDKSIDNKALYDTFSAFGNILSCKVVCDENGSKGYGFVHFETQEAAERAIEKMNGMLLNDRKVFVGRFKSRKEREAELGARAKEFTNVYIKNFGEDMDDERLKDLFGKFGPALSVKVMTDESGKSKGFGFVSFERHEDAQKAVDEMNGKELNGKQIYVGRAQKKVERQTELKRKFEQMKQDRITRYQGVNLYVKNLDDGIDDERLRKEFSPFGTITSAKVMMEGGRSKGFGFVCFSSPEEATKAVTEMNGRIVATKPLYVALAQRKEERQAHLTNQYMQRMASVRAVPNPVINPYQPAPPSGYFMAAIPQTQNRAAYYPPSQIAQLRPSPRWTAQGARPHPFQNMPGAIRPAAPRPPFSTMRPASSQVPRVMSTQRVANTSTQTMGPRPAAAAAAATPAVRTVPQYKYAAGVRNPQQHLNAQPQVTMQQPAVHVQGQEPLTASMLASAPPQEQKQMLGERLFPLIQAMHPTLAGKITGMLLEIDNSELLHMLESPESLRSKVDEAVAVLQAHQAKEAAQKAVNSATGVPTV
# MLLE-PAM2 inh – blocks PAM2 peptide binding to the PABP1 MLLE domain. P11940. GST-MLLE / FITC-PAM2 fluorescence polarization. inhibition, % at 20 µM. actives 0.36% (n = 360,000). AID 588489; in the data active means inhibition above about 35%, passing the limit was not always enough
# eIF4E 4G PPI – blocks eIF4E binding to eIF4G; P63073+Q04637; TR-FRET eIF4E-eIF4GI(517-606) binding, 2 h; inhibition, % at 21.7 µM; actives 0.37% (n = 220,000); AID 782;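 active means inhibition above about 30%, limit read from the data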
# eIF4H FP inh – inhibitors of RNA binding by human eIF4H | AID 2012 | eIF4H fluorescence polarization binding assay | inhibition, % at 35 µM | Q15056 | actives 0.94% (n = 290,000);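 further: calls also rest on retests at 20 µM and on dose response follow-up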
# Numbers stand for hits; 0 = inactive; ? = inconclusive; - = no result shown; + = active, no number; [ ] = remark or other dose. Unless noted, how the calls were made is not given here.
SMILES,PABP FP inh,MLLE-PAM2 inh,eIF4E 4G PPI,eIF4H FP inh
CCOc1ccc(C(=O)NC(C)(C)CC)cc1,+,0,0,0
CCSC1(SCC)N=C(N)C2(C#N)C(c3ccccc3)NC3=C(CCC3)C12C#N (configuration not stated),+,0,0,71.8
O=C(NCc1ccc(Cl)nc1)c1csc(COCCO)n1,-,0,-,-
CCN(CC)S(=O)(=O)c1cccc(-c2nnc(SCC(=O)c3cc(C)n(C4CC4)c3C)o2)c1,+,0,-,70
C[C@@H]1CN([C@H](C)CO)C(=O)CCCn2nncc2CO[C@H]1CN(C)S(=O)(=O)c1ccc(F)cc1,-,0,-,-
Cc1onc(-c2c(F)cccc2Cl)c1C(=O)NC(=S)Nc1c(C)n(C)n(-c2ccccc2)c1=O,0,45,0,0
O=[N+]([O-])c1ccc(NN=Cc2cccc3ccccc23)cc1,-,0,-,-
CNC(=O)COC(=O)c1ccc2c(c1)S(=O)(=O)c1ccccc1C2=O,0,0,-,0
O=C(Nc1ccn(CCCN2CCN(Cc3ccc(F)cc3)CC2)c(=O)n1)OCc1ccccc1,-,0,-,-
O=C(N/N=C/c1ccncc1)c1cccc(S(=O)(=O)Nc2ccc(Cl)cc2)c1,0,0,92,70
COC(=O)CCCC1=CC2=C(c3ccccc3)C(=O)C(C)(OC(=O)C3CCCC3)C(=O)C2=CN1CC1CC1 (configuration not stated),0,0,89.4,0
Cn1cccc1/C=C1\Cc2ccccc2C1=O,0,0,0,0
CC1CCC(C(C)C)C(OCC(O)C[N+]2(C)CCCCC2)C1 (configuration not stated),+,0,0,0
NC(Cc1ccccc1)c1csc(NC(=O)c2cccc(OC(F)(F)F)c2)n1 (configuration not stated),-,0,-,-
COc1cccc(C(O)c2ncc(-c3ccc(C(F)(F)F)cc3)[nH]2)c1 (configuration not stated),-,0,-,-
Cn1c(=O)c2cc(NC(=O)Nc3cccnc3)ccc2n1-c1ccc(C(C)(C)C)cc1,-,0,-,-
CCN1C(=O)/C(=C2/SC(C)=C(C)N2CC)SC1=S,0,52,0,0
Cc1c(NC(=S)NC(=O)c2ccc(-c3ccc(Cl)cc3)o2)cccc1C(=O)O,0,0,0,0
CC1=NOC(=O)/C1=C\c1ccc(-c2ccc(Cl)cc2Cl)o1,0,0,0,55
C[C@H](O)[C@@H]1CN2CCc3c([nH]c4ccccc34)[C@@H]2C[C@@H]1N(C)C(=S)NCCc1ccccc1,-,0,-,-
COc1ccccc1CNC(=O)CN1C(=O)c2cccc(N)c2C1=O,0,0,-,0
CCCOC(=O)Nc1nc2ccccc2o1,+,0,0,72.5
COC(=O)c1sc(N2C(=O)C(O)=C(C(=O)c3ccc(C)o3)C2c2ccco2)nc1C (configuration not stated),+,0,-,52
COc1cccc(NC(=O)Nc2ccc(C(C)(C)C)cc2)c1,0,0,66,0
CCN1C(N(C)CCc2cccs2)=N[C@@H](c2ccccc2)C(C(=O)OC)=C1C,+,0,-,0
SMILES,PABP FP inh,MLLE-PAM2 inh,eIF4E 4G PPI,eIF4H FP inh
CN(Cc1ccc(C(F)(F)F)cc1)C(=O)[C@H]1O[C@@H](n2ccc(=O)[nH]c2=O)[C@H](O)[C@@H]1O,-,0,-,-
CC(=O)OCCNc1cc(SCc2ccco2)c2nonc2c1[N+](=O)[O-],0,0,0,0
Cc1ccc(C)c(NC(=S)NC(NC(=O)OCc2ccccc2)C(Cl)(Cl)Cl)c1 (configuration not stated),0,0,0,0
COC(=O)c1ccccc1NC(=O)Cc1nc(-c2ccccc2)sc1-c1ccc(C)cc1,+,0,0,+
CCCCN(CC)c1nc(N)c(C#N)c(CC#N)c1C#N,0,0,0,0
O=C(O)CN1C(=O)/C(=C\c2cn(-c3ccccc3)nc2-c2ccccc2)SC1=S,0,0,-,0
Cc1ccccc1-c1nn(-c2ccc(F)cc2F)cc1CNC1CC1,+,0,0,53.5
COc1ccc(NS(=O)(=O)c2cccs2)cn1,0,0,0,0
C=CCn1c(COc2ccc(CC)cc2)nnc1SC/C(O)=C(\C#N)c1nc2ccccc2[nH]1,+,0,0,66.0
O=C(C[n+]1cc(-c2ccccc2)n2c1CCCCC2)c1ccc(Cl)cc1,0,0,0,0
Cc1ccc[n+](-c2nc([O-])sc2/C=N/Nc2ccc([N+](=O)[O-])cc2)c1,0,60.0,0,0
COc1ccc(NC(=O)C2(C)Cc3c(-c4ccc(C(N)=O)cc4)ccnc3O2)cn1 (configuration not stated),-,0,-,-
CCCN(CCC)S(=O)(=O)c1ccc(C(=O)OCCN2C(=O)c3cccc4c(N5CCOCC5)ccc(c34)C2=O)cc1,+,0,31[fluorescence artefact?],129
CC(C)(C)NC(=O)CN(C(=O)CCN1CCCc2ccccc21)C(C)(C)C,0,54.1,0,0
COC(=O)N/N=C/c1ccc(OC(=O)/C=C/c2ccco2)cc1,+,0,0,?
CN(C)c1nc2n(c(=O)n1)CCS2,0,0,0,0
Cc1c(C(=O)NCc2cccc([N+](=O)[O-])c2)sc(=O)n1Cc1ccc(C(C)C)cc1,-,0,-,-
CC1(C)CCCN(C(=O)c2coc(=O)c(Br)c2)C1,+,0,0,89
